Values joined by “and” are separate entries in the source; they are usually repeats but may differ in a detail not shown here. Equal values may be shown once. Where a structure was tested more than once in an assay, its records may differ in their call. Active and inactive are the calls of the source. Rule for the calls: active = hit-call score of the fitted dose curve at least 0.9, where 1 is the maximum; inactive = score below 0.9.
What was measured:
[1] = BSK_BF4T_SRB: Viability Assessment in the BioMAP Diversity Plus: BF4T Assay (AID 2284274); conditions: primary human bronchial epithelial cells with fibroblasts;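 note: measured 24 h after compound addition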
Summary of the method: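 Cytotoxicity measured as total protein: cells fixed with 10% TCA, stained with 0.1% SRB, read at 560 nm. Bronchial epithelial/dermal fibroblast co-culture, 24 h after dosing, with positive-direction fitting relative to DMSO.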

[2] = read-out: urokinase Plasminogen Activator (uPA), PLAU (gene 5328); test: BSK_BF4T_uPA: BioMAP Diversity Plus: BF4T Assay for urokinase Plasminogen Activator (uPA) Biomarker Activity (AID 2284275); conditions: primary human bronchial epithelial cells with fibroblasts
Summary of the method: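 uPA levels measured by ELISA at 24 hours in BF4T cultures (bronchial epithelial cells plus dermal fibroblasts) and compared with DMSO; cytotoxicity tracked in parallel cultures by sulforhodamine B staining.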

[3] = read-out: Matrix Metallopeptidase 9 (MMP9), MMP9 (gene 4318); test: BSK_BF4T_MMP9: BioMAP Diversity Plus: BF4T Assay for Matrix Metallopeptidase 9 (MMP9) Biomarker Activity (AID 2284276); conditions: primary human bronchial epithelial cells with fibroblasts
Summary of the method: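 MMP-9 levels were measured by ELISA after 24 h exposure of bronchial epithelial cell/dermal fibroblast co-cultures, with DMSO as baseline. Parallel cultures were stained with 0.1% SRB after TCA fixation, read at 560 nm, to flag overt cytotoxicity.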

[4] = read-out: Interleukin-8 (IL8), CXCL8 (gene 3576); test: BSK_IMphg_IL8: BioMAP Diversity Plus: IMphg Assay for Interleukin-8 (IL8) Biomarker Activity (AID 2284277); conditions: primary human endothelial cells with macrophages
Summary of the method: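 IL-8 levels were measured by ELISA 24 h after dosing in primary human venular endothelial cell–macrophage cultures, referenced to DMSO; parallel SRB staining monitored overt cytotoxicity.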

[5] = read-out: Intercellular Adhesion Molecule 1 (ICAM1), ICAM1 (gene 3383); test: BSK_BE3C_ICAM1: BioMAP Diversity Plus: BE3C Assay for Intercellular Adhesion Molecule 1 (ICAM1) Biomarker Activity (AID 2284278); conditions: primary human bronchial epithelial cells;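 for outcome: cell-surface ICAM-1 protein level quantified by ELISA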
Method: BSK_BE3C is a cell-based, multiplexed-readout assay that uses bronchial epithelial cell, a human lung primary cell, with measurements taken at 24 hours after chemical dosing in a 96-well plate.BSK_BE3C_ICAM1 is an assay component measured in the BSK_BE3C assay. It measures ICAM-1 antibody related to regulation of gene expression using ELISA technology.Data from the assay component BSK_BE3C_ICAM1 was analyzed at the endpoint, BSK_BE3C_ICAM1, in the positive analysis fitting direction relative to DMSO as the negative control and baseline of activity. Using a type of binding reporter, gain or loss-of-signal activity can be used to understand protein changes. […]
The levels of cell surface (or secreted, indicated by the prefix "s") biomarker endpoints were measured by ELISA. Overt cytotoxicity to cells in confluent adherent cultures (all systems other than the BT system) was assessed by measuring total protein levels using sulforhodamine B (SRB) staining in parallel cultures at the time of biomarker measurements, indicated as SRB endpoints. For proliferation assays for adherent cell types, individual cell types are cultured at sub-confluence and relative cell numbers quantified by SRB staining at time points optimized for each system (48 h: 3C and CASM3C systems; 72 h: BT and HDF3CGF systems; 96 h: SAg system). […] Plates were read after 6 h.

[6] = read-out: Interferon-inducible T-cell alpha chemoattractant (ITAC), CXCL11 (gene 6373); test: BSK_BE3C_ITAC: BioMAP Diversity Plus: BE3C Assay for Interferon-inducible T-cell alpha chemoattractant (ITAC) Biomarker Activity (AID 2284279); conditions: primary human bronchial epithelial cells
Summary of the method: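 BE3C cells (human primary bronchial epithelium), 24 h compound exposure, I-TAC by ELISA, DMSO = negative control/baseline, positive fitting direction.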

[7] = read-out: Interleukin-8 (IL8), CXCL8 (gene 3576); test: BSK_BE3C_IL8: BioMAP Diversity Plus: BE3C Assay for Interleukin-8 (IL8) Biomarker Activity (AID 2284280); conditions: primary human bronchial epithelial cells
Summary of the method: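 Measured at 24 h after treatment, IL-8 from human primary bronchial epithelial cells is determined by ELISA, and the response is modelled as increasing relative to DMSO negative control.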

[8] = read-out: Epidermal growth factor receptor (EGFR), EGFR (gene 1956); test: BSK_BE3C_EGFR: BioMAP Diversity Plus: BE3C Assay for Epidermal growth factor receptor (EGFR) Biomarker Activity (AID 2284281); conditions: primary human bronchial epithelial cells
Summary of the method: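 Measured 24 h after dosing in primary human bronchial epithelial cultures, EGFR was read by ELISA; gain of signal over DMSO control defined activity.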

KRT18 (gene 3875) = test: BSK_BE3C_Keratin818: BioMAP Diversity Plus: BE3C Assay for Keratin 818 Biomarker Activity (AID 2284282); conditions: primary human bronchial epithelial cells
Summary of the method: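 ELISA read-out of Keratin 8/18 in BE3C human bronchial epithelial cultures, 24 h post-dosing; positive-direction fit vs DMSO baseline.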

[9] = read-out: Matrix Metallopeptidase 9 (MMP9), MMP9 (gene 4318); test: BSK_BE3C_MMP9: BioMAP Diversity Plus: BE3C Assay for Matrix Metallopeptidase 9 (MMP9) Biomarker Activity (AID 2284283); conditions: primary human bronchial epithelial cells
Summary of the method: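 BE3C, human bronchial epithelial primary cells; 24 h post-dose; MMP-9 by ELISA; positive fit vs DMSO; SRB (0.1%, TCA-fixed, 560 nm) parallel cytotox.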

## CCNS(=O)(=O)C(F)(F)C(F)(F)C(F)(F)C(F)(F)C(F)(F)C(F)(F)C(F)(F)C(F)(F)F
[1]
  AC50: 44.7 µM (active) and 41.4 µM (active)
[2]
  AC50: 47.3 µM (active)
  outcome: inactive
[3]
  AC50: 30 µM (active) and 39.9 µM (active)
[4]
  AC50: 21.3 µM (active) and 27.2 µM (active)
[5]
  AC50: 40.3 µM (active)
  outcome: inactive
[6]
  AC50: 40 µM (active) and 35.2 µM (active)
[7]
  AC50: 16.4 µM (active) and 22.6 µM (active)
[8]
  AC50: 38.2 µM (active) and 23.3 µM (active)
KRT18 (gene 3875)
  AC50: 21.5 µM (active) and 21.8 µM (active)
[9]
  AC50: 30 µM (active) and 18.5 µM (active)
